Compound activity deposited in PubChem BioAssay by The Scripps Research Institute Molecular Screening Center.
FBW7 act: human FBW7 E3 ligase activation, primary screen | Q969H0 | normalized activity (activation), % at 26.1 µM | AID 1259310 | hit rate 0.13% among 650,000 | AlphaScreen FBW7–phospho-cyclin E peptide binding, activator screen; in the data active = normalized activity above about 1.9%;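 also: purified mutant Fbw7 with reduced substrate affinity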
Target sequence (Q969H0 whole entry, looked up): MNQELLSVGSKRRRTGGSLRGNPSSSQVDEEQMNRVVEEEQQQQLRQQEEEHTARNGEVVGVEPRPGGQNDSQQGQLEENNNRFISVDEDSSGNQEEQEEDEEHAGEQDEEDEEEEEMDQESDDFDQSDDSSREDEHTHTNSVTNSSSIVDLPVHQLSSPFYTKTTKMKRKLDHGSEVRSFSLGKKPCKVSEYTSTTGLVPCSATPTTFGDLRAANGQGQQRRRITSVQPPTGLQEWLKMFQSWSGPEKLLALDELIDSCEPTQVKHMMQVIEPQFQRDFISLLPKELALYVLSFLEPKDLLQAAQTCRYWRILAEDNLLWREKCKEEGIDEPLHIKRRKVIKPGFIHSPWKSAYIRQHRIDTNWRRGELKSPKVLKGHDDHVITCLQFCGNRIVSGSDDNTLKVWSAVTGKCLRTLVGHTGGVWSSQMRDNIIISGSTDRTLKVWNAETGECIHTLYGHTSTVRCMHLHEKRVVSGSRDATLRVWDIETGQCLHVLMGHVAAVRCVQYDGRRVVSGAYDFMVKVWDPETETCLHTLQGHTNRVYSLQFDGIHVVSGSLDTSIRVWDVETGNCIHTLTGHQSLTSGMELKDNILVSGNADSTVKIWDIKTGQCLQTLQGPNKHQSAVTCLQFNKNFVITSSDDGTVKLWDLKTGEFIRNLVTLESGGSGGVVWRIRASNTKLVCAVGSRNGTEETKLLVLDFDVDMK
GPR151 ag: human GPR151 activation; Q8TDV0; PathHunter beta-arrestin GPR151 cells, luminescence; activation, % at 11.2 µM; hit rate 1% among 650,000; AID 1508602; in the data active = activation above about 4.9%;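 also: 0% = median of compound wells and 100% = cells with positive control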
TEAD-YAP block: TEAD-YAP interaction inhibition | HEK-TIYL cells, TEAD-Gal4/YAP UAS-luciferase luminescence | inhibition, % at 9.12 µM | hit rate 1.4% among 640,000 | AID 1259422; in the data active = inhibition above about 32%;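 also: 0% = median of test compound wells and 100% = reference inhibitor wells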
MITF primary: inhibitors of human MITF; AlphaScreen MITF homodimerization, bead proximity signal; inhibition, % at 2.6 µM; hit rate 0.91% among 650,000; O75030; in the data active = inhibition above about 50%;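 also: 0% = vehicle wells with protein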
* hit, by the source's call. An excerpt weighted towards active compounds, which were near 3.5% of everything screened.

SMILES	FBW7 act	GPR151 ag	TEAD-YAP block	MITF primary
CC(Oc1ccc(Br)cc1)C(=O)O/N=C(\N)c1ccc([N+](=O)[O-])cc1 (centres undefined)	-0.2	0.0	-7.5	-15.3
CC(C)Oc1ccccc1/C=C1/SC(N2CCOCC2)=NC1=O	-0.2	0.1	44.9*	-4.9
C/C(=N\Nc1ccc([N+](=O)[O-])cc1)c1ccc([N+](=O)[O-])cc1	0.0	-0.7	4.6	5.8
COc1cc(/C=C2\SC(N)=NC2=O)ccc1OC(=O)c1ccc(Cl)cc1	-0.1	-0.1	7.8	6.8
Cc1oc2c(c1C(=O)N1CCN(C)CC1)C(=O)c1ccccc1C2=O	0.0	-0.7	48.0*	19.9
CCOC(=O)c1cnc2c(OC)cccc2c1NCCOC	-0.2	-0.6	42.4*	0.2
NC(=O)c1ccc(-c2nc(N)c3ncn(-c4ccccc4)c3n2)cc1	0.0	0.0	55.5*	8.2
COc1ccccc1NC(=O)CN1CCN(CC(=O)Nc2ccccc2OC)CC1	0.0	-1.5	0.4	-29.1
COc1cc(CN2CCCC2)cc(OC)c1OC	-0.1	-0.6	2.1	-0.8
COc1cc(Nc2nc(Nc3ccc(N4CCOCC4)cc3)c3[nH]cnc3n2)cc(OC)c1OC	0.1	-3.8	63.9*	12.6
O=C(Nc1nnc(SCC(=O)N2CCOCC2)s1)c1ccc(Cl)cc1Cl	-0.1	-1.1	24.6	12.6
CC1(CCC(=O)N2CCC(n3nccc3NC(=O)CCOc3ccccc3)CC2)CC1	0.1	1.5	1.2	7.1
CC(=O)Nc1ccc(Nc2nc(NC3CCC(O)CC3)nc3c2ncn3C(C)C)cc1 (centres undefined)	0.0	-3.2	5.6	-3.0
CNC(=O)/C(C#N)=C\c1cc(C)n(-c2ccc(Br)cc2)c1C	-0.1	-1.0	32.0*	0.6
COc1cccc(-c2nc3cc(N)ccc3o2)c1	0.1	-8.3	49.2*	6.6
CC(C)N(C(=O)Cn1ccnc1)c1ccccc1	-0.2	0.0	0.8	4.5
O=C(c1cc2n(n1)C(C(F)(F)F)CC(c1ccc3c(c1)OCO3)N2)N1CCN(c2cccc(Cl)c2)CC1 (centres undefined)	3.7*	0.2	-5.8	19.2
COc1ccc(CCNc2cc(-c3cccc(N)c3)nc(N)n2)cc1	0.0	1.2	35.2*	13.5
Cc1ccc2c(c1)N(C(=O)N1CCC(C(=O)NC(C)C)CC1)CCO2	0.0	-0.8	6.2	-0.8
CC(=O)Nc1nc(-c2ccc3c(c2)CCN3C(=O)C2CC2)c(C)s1	0.1	0.9	75.1*	2.7
O=C(Nc1c[nH]c(=O)[nH]c1=O)c1ccc2c(c1)C(=O)N(c1c[nH]c(=O)[nH]c1=O)C2=O	0.0	1.7	3.8	-2.9
Fc1cc(-c2nc(Nc3cccc(Cn4cccn4)c3)ncc2F)cc(N2CCOCC2)c1	0.1	-1.7	-5.9	17.1
O=C(Nc1cc(=O)[nH]c(=O)[nH]1)c1cc(Br)ccc1Cl	0.3	-1.0	54.1*	14.2
COc1cc(Nc2nc(Nc3cc(OC)c(OC)c(OC)c3)c3ncn(-c4ccsc4)c3n2)cc(OC)c1OC	0.2	2.6	50.5*	1.7
CCOC(=O)C1=C(N)N(c2ccc(F)cc2)C2=C(C(=O)CCC2)C1c1ccc(F)cc1 (centres undefined)	-0.1	0.2	5.7	1.3
SMILES	FBW7 act	GPR151 ag	TEAD-YAP block	MITF primary
O=C(Nc1ccccc1Cl)c1cc(F)ccc1[N+](=O)[O-]	0.2	0.2	79.8*	11.3
COc1ccc(/C(C)=N\NC(=O)c2cc(-c3c(C)nn(-c4ccccc4)c3C)n[nH]2)cc1	0.2	-0.6	44.4*	15.4
O=C(O)c1c[nH]c2c(Cl)c(Cl)ccc2c1=O	-0.8	0.9	-5.2	32.1
COc1ccccc1OCC(=O)Nc1cccc(C(=O)O)c1	0.0	-7.1	35.6*	-8.9
O=c1c(-c2ccc3c(c2)OCCO3)coc2cc(O)ccc12	0.7	-0.7	55.1*	-4.7
O=C(O)C1CSC(c2ccncc2)N1 (centres undefined)	-0.4	1.3	-3.2	8.4
O=C(CCC(=O)c1ccc(Cl)cc1)OCc1ccc([N+](=O)[O-])cc1	-0.1	0.9	1.9	-3.5
Brc1ccc(-c2c[n+]3c(n2Cc2ccccc2)SCCC3)cc1	0.0	-0.3	-27.2	9.1
O=S(=O)(NCc1ccccc1)c1ccc(S(=O)(=O)NCc2ccncc2)cc1	-0.1	2.8	29.3	5.0
O=C(Nc1ccc2ncccc2c1)c1ccco1	-0.1	-0.6	-52.6	-7.6
COCCn1c(-c2ccc(F)cc2)nc2c(c(=O)c3ccccc3n2C)c1=O	-0.1	-0.3	2.0	-10.8
O=C(Nc1cc(=O)[nH]c(=O)[nH]1)c1cc([N+](=O)[O-])ccc1Cl	0.1	0.9	-11.5	24.6
COc1ccc(Nc2nc(-c3ccc(C(C)(C)C)cc3)nc3ccccc23)cc1	0.5	-0.4	85.8*	10.4
